# Data taken from PubChem BioAssay.
# Activity calls are given as the source filed them. Unless noted, no rule for the calls is given here.
# How the values were obtained:
# [1] = compounds binding Alexa647 anti-His antibody – biochemical, small-molecule microarray, 635 nm fluorescence, artefact control for SMM control protein annotation, primary screen (AID 1128); conditions: higher = more signal;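 also: score merges feature fluorescence with signal-to-noise for each printed compound spot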
# [2] = tested on: Human papillomavirus type 1a E7 protein (residues 1-88); assay: HPV1a E7 small-molecule binders, primary screen, biochemical, small-molecule microarray, residues 1-88, 635 nm (AID 1129); conditions: small-molecule microarray binding, fluorescence 635 nm; higher = more signal
# [3] = biological target: Focal adhesion kinase 1 (Homo sapiens) (UniProt Q05397); assay: PTK2 protein binding on printed compound slides – biochemical, small-molecule microarray, 635/667 nm fluorescence, BSA, DTT, primary screen (AID 1130); conditions: 635 nm fluorescence, higher = more signal;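 also: composite of spot emission at 667 nm and signal to noise over triplicate slides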
# Chain of Focal adhesion kinase 1 (Homo sapiens) (Q05397 whole entry, looked up): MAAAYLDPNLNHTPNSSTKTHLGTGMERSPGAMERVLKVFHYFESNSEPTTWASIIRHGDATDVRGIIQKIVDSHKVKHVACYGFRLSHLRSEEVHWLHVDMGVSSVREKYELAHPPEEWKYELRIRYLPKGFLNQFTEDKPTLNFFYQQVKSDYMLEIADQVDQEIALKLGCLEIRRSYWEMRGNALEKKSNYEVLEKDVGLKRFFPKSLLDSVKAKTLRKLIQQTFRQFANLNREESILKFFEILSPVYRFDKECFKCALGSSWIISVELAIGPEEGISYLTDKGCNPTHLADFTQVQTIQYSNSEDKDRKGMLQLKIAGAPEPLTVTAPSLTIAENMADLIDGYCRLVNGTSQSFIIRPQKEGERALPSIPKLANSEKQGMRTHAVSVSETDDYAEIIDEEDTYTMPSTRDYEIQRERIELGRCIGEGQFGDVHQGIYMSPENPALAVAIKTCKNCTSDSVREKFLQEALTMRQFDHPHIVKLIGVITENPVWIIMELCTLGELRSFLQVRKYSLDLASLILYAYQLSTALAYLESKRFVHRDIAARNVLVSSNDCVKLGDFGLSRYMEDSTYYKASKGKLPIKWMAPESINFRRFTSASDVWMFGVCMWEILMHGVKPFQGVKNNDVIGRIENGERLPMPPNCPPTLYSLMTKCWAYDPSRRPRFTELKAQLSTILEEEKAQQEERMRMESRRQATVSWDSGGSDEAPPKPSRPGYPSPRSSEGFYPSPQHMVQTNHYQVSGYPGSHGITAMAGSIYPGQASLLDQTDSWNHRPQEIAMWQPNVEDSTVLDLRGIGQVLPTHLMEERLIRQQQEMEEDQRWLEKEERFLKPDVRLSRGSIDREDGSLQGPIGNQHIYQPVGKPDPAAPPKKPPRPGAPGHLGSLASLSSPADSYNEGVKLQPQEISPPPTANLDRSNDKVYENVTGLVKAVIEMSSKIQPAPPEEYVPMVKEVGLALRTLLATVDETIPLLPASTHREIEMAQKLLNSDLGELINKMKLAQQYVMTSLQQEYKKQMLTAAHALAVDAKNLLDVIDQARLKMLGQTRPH
# [4] = tested on: Fibrinogen (Alexa647-labelled); assay: Alexa647-fibrinogen binding to printed small molecules – biochemical, small-molecule microarray, 635/667 nm fluorescence, artefact control for SMM control-protein annotation, profiling panel (AID 1131); conditions: fibrinogen-A647 binding fluorescence, higher = more signal;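 also: z-score merges 667 nm fluorescence with per-spot signal-to-noise over triplicate slides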
# [5] = biological target: Follistatin (Homo sapiens) (UniProt P19883); assay: FST protein binding to printed compounds – biochemical, small-molecule microarray, 635/667 nm fluorescence, primary screen (AID 1132); conditions: 635 nm fluorescence, higher = more signal
# Chain of Follistatin (Homo sapiens) (P19883 whole entry, looked up): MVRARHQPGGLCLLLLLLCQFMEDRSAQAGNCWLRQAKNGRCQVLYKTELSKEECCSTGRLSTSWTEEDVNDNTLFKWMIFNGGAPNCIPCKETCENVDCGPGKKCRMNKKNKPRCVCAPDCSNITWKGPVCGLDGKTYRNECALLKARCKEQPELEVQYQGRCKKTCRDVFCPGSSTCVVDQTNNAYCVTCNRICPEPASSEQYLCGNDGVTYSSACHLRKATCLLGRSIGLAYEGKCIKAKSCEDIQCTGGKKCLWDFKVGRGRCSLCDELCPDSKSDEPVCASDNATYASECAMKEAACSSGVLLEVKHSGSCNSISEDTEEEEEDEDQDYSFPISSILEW
# [6] = biological target: Fibroblast growth factor 2 (Homo sapiens) (UniProt P09038); assay: basic fibroblast growth factor binding to printed compounds – biochemical, small-molecule microarray, 635/667 nm fluorescence, primary screen (AID 1133); conditions: FGF2, fluorescence 635/667, higher = more signal
# Chain of Fibroblast growth factor 2 (Homo sapiens) (P09038 whole entry, looked up): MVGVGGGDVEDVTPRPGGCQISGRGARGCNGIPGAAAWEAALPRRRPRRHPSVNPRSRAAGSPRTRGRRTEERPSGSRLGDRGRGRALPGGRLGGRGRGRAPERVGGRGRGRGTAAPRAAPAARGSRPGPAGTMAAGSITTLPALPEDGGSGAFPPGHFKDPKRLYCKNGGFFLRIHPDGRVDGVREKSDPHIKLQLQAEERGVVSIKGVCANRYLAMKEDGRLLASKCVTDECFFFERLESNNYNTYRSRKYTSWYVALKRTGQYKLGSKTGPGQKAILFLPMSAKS
# [7] = JC-1 mitochondrial potential readout, lung cancer cells – cell-based, A549, JC-1 fluorescence, basal, 24 h, 100 nL, profiling panel (AID 1138); conditions: higher = more signal;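 also: A549 lung adenocarcinoma cells under basal conditions with no added stimulus; test concentration not given here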
# [8] = tested on: Lefty1; assay: Lefty1 protein binding to printed compounds – biochemical, small-molecule microarray, 635/667 nm fluorescence, primary screen (AID 1139); conditions: fluorescence 635/667, higher = more signal
# [9] = tested on: wheat germ agglutinin (Triticum aestivum), Alexa647-labelled; assay: Alexa647-WGA lectin binding to printed small molecules – biochemical, small-molecule microarray, 635/667 nm fluorescence, artefact control for SMM control-protein annotation, profiling panel (AID 1140); conditions: WGA-A647 binding, 635 nm fluorescence, higher = more signal;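 also: score merges 667 nm feature emission with signal to noise over triplicate slides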
# [10] = biological target: Luciferin 4-monooxygenase (Photinus pyralis) (UniProt P08659); assay: inhibition of purified Photinus pyralis luciferase – biochemical, luminescence, purified enzyme, 2006 set, primary screen (AID 1141); conditions: purified firefly luciferase, SteadyGlo luminescence, 30 min; higher = more signal, called active from +8 up or from −8 down;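 also: cell-free assay with purified firefly luciferase at 100 ng per well in PBS; test concentration not given here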
# Chain of Luciferin 4-monooxygenase (Photinus pyralis) (P08659 whole entry, looked up): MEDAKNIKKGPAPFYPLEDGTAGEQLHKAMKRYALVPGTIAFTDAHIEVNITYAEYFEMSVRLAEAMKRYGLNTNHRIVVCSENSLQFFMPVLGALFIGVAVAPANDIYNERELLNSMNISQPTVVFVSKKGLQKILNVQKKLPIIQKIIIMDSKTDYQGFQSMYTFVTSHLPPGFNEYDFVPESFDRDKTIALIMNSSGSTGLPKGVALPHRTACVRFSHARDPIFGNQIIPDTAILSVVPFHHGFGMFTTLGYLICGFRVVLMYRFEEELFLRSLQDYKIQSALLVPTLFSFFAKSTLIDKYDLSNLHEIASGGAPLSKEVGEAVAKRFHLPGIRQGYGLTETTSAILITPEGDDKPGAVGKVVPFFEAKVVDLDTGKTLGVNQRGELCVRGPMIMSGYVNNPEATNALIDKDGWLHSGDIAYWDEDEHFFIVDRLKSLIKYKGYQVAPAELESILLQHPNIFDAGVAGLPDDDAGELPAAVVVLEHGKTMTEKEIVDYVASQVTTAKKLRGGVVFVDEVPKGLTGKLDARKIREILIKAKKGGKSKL
# [11] = tested on: Wnt5a (protein binding on small-molecule microarray); assay: small molecules binding Wnt5a protein – biophysical, small-molecule microarray, 635/667 nm fluorescence, primary screen (AID 1142); conditions: 635 nm fluorescence, higher = more signal;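 also: fluorescence read at 667 nm with signal to noise per printed feature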
# [12] = ATP-based viability of Huh7 replicon cells – cell-based, CellTiter-Glo luminescence, basal, 48 h, cytotoxicity control for HCV replication inhibitor project, primary screen (AID 1143); conditions: higher = more signal, called active from +8 up or from −8 down;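 also: Huh7 hepatoma cells carrying a hepatitis C replication reporter with no stimulus; test concentration not given here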
# [13] = Pseudomonas biofilm growth suppression – PAO1 strain, BacTiter-Glo luminescence, LB-PBS, primary screen (AID 1144); conditions: P. aeruginosa PAO1 biofilm, 12 h, higher = more signal
# [14] = basal CRE-LacZ reporter activity in PC12 – cell-based, unstimulated, primary screen (AID 1145); conditions: no forskolin, luminescence, 4.5 h, higher = more signal, called active from +8 up or from −8 down
# [15] = forskolin-driven CRE-LacZ activity in PC12 – cell-based, CRE-LacZ reporter, forskolin-stimulated, primary screen (AID 1146); conditions: luminescence, 4.5 h, higher = more signal, called active from +8 up or from −8 down;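 also: PC12 cells with 6xCRE LacZ reporter stimulated by forskolin 10 µM; beta-galactosidase reporter signal reflecting CREB driven transcription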
# [16] = biological target: Streptavidin (Streptomyces avidinii) (UniProt P22629); assay: compounds binding control protein streptavidin – biophysical, small-molecule microarray, 635/667 nm fluorescence, artefact control for SMM compound annotation, primary screen (AID 1147); conditions: higher = more signal;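 also: signal reflects streptavidin binding to arrayed compounds as a control protein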
# Chain of Streptavidin (Streptomyces avidinii) (P22629 whole entry, looked up): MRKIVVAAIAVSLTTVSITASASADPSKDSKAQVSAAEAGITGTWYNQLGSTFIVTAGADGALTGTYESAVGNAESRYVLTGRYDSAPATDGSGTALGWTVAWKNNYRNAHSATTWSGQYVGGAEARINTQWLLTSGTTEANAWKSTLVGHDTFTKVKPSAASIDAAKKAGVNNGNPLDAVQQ
# [17] = probe aInhba binding on compound microarray – biochemical, small-molecule microarray, 635/667 nm fluorescence, primary screen (AID 1148); conditions: higher = more signal;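 also: score merges 667nm spot fluorescence with signal-to-noise for antibody binding to printed compounds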
# [18] = biological target: Torsin-1A (Homo sapiens) (UniProt O14656); assay: TOR1A wild-type binding on microarray – cell lysate, small-molecule microarray, lysate, 635/667 nm, primary screen (AID 1149); conditions: COS7 hTOR1A-WT lysate, 635 nm fluorescence, higher = more signal
# Chain of Torsin-1A (Homo sapiens) (O14656 whole entry, looked up): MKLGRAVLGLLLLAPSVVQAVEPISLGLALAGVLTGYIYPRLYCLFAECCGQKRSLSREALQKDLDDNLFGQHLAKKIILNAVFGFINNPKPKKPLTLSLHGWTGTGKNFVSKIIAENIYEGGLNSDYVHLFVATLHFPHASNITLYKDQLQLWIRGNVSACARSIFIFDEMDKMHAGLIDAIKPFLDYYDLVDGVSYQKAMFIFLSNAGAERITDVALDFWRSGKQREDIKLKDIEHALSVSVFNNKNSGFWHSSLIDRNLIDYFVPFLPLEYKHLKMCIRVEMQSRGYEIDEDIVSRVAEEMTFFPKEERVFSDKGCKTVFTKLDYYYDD
# [19] = biological target: Torsin-1A (Homo sapiens) (UniProt O14656); assay: torsin A mutant lysate binding on microarrays – cell lysate, small-molecule microarray, COS7 lysate, 635/667 nm fluorescence, primary screen (AID 1150); conditions: COS7 hTOR1A mutant lysate, 635 nm fluorescence, higher = more signal;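 also: score pools 667 nm emission and signal to noise measuring lysate protein binding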
# [20] = tested on: Sonic hedgehog protein (Shh); assay: Sonic hedgehog microarray binding compounds – biochemical, small-molecule microarray, 635/667 nm fluorescence, primary screen (AID 1151); conditions: 635 nm fluorescence, higher = more signal;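 also: Shh protein binding to compounds spotted on small-molecule microarray slides; score combines spot fluorescence intensity with signal-to-noise across triplicate slides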
Structure (SMILES),composite z-score [1],composite z-score [2],composite z-score [3],composite z-score [4],composite z-score [5],composite z-score [6],z-score [7],composite z-score [8],composite z-score [9],z-score [10],composite z-score [11],z-score [12],z-score [13],z-score [14],z-score [15],composite z-score [16],composite z-score [17],composite z-score [18],composite z-score [19],composite z-score [20]
O=C(NCCN1CCOCC1)[C@@H]1c2ccccc2C(=O)N(C2CCCCC2)[C@H]1c1ccc(CO)cc1,0.166,0.0657,-0.0962,0.74,0.0603,-0.59,2.27,-0.0981,-0.403,-0.293 (inactive),-0.178,-0.742 (inactive),0.00698 (inactive),0.791 (inactive),-0.168 (inactive),0.254,-0.153,-0.945,-0.653,-0.908
COc1ccccc1CN1C(=O)c2ccccc2[C@@]2(Cc3ccccc3N(CC(C)C)C2=O)[C@@H]1c1ccc(CO)cc1,-0.259,-0.827,-0.362,-0.705,-0.114,-0.556,0.379,-0.0355,-0.219,-0.35 (inactive),-0.37,0.332 (inactive),0.8 (inactive),-0.412 (inactive),0.462 (inactive),-0.551,0.027,-0.913,-0.0676,-0.452
CN(C)CCCCCCNC(=O)[C@H]1C[C@H]2C(=O)N3CCC[C@H]3C(=O)N2[C@H]1c1ccc(O)cc1,2.74,1.24,1.03,0.678,1.34,1.48,-0.727,1.39,0.622,-0.171 (inactive),0.899,-0.865 (inactive),0.332 (inactive),-0.268 (inactive),-0.933 (inactive),0.192,0.019,1.95,-0.118,2.04
COCCOC(=O)N1C(=O)[C@@]2(c3ccccc31)[C@H](C(=O)N1CCc3cc(OC)c(OC)cc3C1)[C@H]1C(=O)O[C@H](c3ccccc3)[C@H](c3ccccc3)N1[C@@H]2c1ccc(OCCO)cc1,2.67,1.22,0.789,0.896,1.25,1.1,-0.382,0.492,0.722,-1.76 (inactive),0.146,-0.704 (inactive),0.73 (inactive),0.685 (inactive),-0.653 (inactive),0.547,0.0569,0.0657,1.21,1.41
C=C(/C(=C/C[C@H](OC(C)=O)c1ccc(CO)o1)c1cc(C(=O)OC)ccc1OC)C(C)C,-0.978,-0.184,-0.0384,-1.25,0.467,0.539,-0.483,0.864,-1.24,-1.33 (inactive),0.0267,-3.56 (inactive),0.263 (inactive),2.22 (inactive),0.769 (inactive),-0.489,0.0051,-0.501,0.241,1.05
O=C1NC(=O)C2C1C=CC(C(O)c1cccs1)N2Nc1ccc(Cl)cc1Cl (stereo not given),0.541,-0.443,-0.0686,-0.868,-0.222,-0.534,-0.384,-0.245,0.22,-1.64 (inactive),-0.0653,0.0581 (inactive),-0.24 (inactive),-0.136 (inactive),-0.109 (inactive),-0.695,-0.118,0.352,0.112,-0.0963
COCCOC(=O)N1C(=O)[C@@]2(c3cc(C#CCNC(N)=O)ccc31)[C@H](C(=O)Nc1nc3ccccc3s1)[C@H]1C(=O)O[C@H](c3ccccc3)[C@H](c3ccccc3)N1[C@@H]2c1ccc(OCCO)cc1,-0.187,0.669,0.346,0.901,1.36,1.08,-2.31,0.9,0.677,-2.41 (inactive),0.341,0.759 (inactive),-0.609 (inactive),-0.874 (inactive),-0.274 (inactive),0.664,0.261,-0.0017,0.452,0.969
CCN(CC)c1ccc(N2CC=CC34O[C@@H]5C=CCCOC(=O)C5[C@H]3C(=O)N(CCCCCCO)[C@@H]4C2=O)cc1 (stereo not given in full),1.43,0.321,0.899,-1.15,-0.372,-0.551,-0.115,0.0079,0.623,-4.35 (inactive),-0.212,-1.32 (inactive),-1.35 (inactive),-1.85 (inactive),-0.716 (inactive),-0.729,-0.209,0.454,1.57,-0.179
C=C(/C(=C/C[C@H](OC(C)=O)c1ccccc1OCCO)c1cnc2ccccc2c1)C(C)C,-0.577,0.0336,0.119,-0.498,1.3,0.58,1.12,0.505,1.07,-1.14 (inactive),0.025,-1.61 (inactive),0.445 (inactive),4.98 (inactive),1.49 (inactive),0.533,0.0543,0.316,0.0233,1.09
C[N+](C)(C)CCCCNC(=O)[C@@H]1C[C@@H]2C(=O)N[C@@H](Cc3ccccc3)C(=O)N2[C@@H]1c1cccc(OCCO)c1,3.38,-0.636,-0.449,-1.23,1.32,1.55,1.21,0.245,-1.02,-1.75 (inactive),0.175,-0.36 (inactive),-0.314 (inactive),-0.26 (inactive),-0.471 (inactive),-1.02,-0.179,0.938,0.713,1.91
